Target: Neurogenic locus notch homolog protein 2 (Homo sapiens) (UniProt Q04721)
Assay: Notch2 binders on small-molecule microarrays, primary screen, biochemical, small-molecule microarray, 635 nm fluorescence, stem cell growth factors (AID 1073)
Conditions: Notch2 binding, higher = more signal

Chain of Neurogenic locus notch homolog protein 2 (Homo sapiens) (Q04721 whole entry, looked up): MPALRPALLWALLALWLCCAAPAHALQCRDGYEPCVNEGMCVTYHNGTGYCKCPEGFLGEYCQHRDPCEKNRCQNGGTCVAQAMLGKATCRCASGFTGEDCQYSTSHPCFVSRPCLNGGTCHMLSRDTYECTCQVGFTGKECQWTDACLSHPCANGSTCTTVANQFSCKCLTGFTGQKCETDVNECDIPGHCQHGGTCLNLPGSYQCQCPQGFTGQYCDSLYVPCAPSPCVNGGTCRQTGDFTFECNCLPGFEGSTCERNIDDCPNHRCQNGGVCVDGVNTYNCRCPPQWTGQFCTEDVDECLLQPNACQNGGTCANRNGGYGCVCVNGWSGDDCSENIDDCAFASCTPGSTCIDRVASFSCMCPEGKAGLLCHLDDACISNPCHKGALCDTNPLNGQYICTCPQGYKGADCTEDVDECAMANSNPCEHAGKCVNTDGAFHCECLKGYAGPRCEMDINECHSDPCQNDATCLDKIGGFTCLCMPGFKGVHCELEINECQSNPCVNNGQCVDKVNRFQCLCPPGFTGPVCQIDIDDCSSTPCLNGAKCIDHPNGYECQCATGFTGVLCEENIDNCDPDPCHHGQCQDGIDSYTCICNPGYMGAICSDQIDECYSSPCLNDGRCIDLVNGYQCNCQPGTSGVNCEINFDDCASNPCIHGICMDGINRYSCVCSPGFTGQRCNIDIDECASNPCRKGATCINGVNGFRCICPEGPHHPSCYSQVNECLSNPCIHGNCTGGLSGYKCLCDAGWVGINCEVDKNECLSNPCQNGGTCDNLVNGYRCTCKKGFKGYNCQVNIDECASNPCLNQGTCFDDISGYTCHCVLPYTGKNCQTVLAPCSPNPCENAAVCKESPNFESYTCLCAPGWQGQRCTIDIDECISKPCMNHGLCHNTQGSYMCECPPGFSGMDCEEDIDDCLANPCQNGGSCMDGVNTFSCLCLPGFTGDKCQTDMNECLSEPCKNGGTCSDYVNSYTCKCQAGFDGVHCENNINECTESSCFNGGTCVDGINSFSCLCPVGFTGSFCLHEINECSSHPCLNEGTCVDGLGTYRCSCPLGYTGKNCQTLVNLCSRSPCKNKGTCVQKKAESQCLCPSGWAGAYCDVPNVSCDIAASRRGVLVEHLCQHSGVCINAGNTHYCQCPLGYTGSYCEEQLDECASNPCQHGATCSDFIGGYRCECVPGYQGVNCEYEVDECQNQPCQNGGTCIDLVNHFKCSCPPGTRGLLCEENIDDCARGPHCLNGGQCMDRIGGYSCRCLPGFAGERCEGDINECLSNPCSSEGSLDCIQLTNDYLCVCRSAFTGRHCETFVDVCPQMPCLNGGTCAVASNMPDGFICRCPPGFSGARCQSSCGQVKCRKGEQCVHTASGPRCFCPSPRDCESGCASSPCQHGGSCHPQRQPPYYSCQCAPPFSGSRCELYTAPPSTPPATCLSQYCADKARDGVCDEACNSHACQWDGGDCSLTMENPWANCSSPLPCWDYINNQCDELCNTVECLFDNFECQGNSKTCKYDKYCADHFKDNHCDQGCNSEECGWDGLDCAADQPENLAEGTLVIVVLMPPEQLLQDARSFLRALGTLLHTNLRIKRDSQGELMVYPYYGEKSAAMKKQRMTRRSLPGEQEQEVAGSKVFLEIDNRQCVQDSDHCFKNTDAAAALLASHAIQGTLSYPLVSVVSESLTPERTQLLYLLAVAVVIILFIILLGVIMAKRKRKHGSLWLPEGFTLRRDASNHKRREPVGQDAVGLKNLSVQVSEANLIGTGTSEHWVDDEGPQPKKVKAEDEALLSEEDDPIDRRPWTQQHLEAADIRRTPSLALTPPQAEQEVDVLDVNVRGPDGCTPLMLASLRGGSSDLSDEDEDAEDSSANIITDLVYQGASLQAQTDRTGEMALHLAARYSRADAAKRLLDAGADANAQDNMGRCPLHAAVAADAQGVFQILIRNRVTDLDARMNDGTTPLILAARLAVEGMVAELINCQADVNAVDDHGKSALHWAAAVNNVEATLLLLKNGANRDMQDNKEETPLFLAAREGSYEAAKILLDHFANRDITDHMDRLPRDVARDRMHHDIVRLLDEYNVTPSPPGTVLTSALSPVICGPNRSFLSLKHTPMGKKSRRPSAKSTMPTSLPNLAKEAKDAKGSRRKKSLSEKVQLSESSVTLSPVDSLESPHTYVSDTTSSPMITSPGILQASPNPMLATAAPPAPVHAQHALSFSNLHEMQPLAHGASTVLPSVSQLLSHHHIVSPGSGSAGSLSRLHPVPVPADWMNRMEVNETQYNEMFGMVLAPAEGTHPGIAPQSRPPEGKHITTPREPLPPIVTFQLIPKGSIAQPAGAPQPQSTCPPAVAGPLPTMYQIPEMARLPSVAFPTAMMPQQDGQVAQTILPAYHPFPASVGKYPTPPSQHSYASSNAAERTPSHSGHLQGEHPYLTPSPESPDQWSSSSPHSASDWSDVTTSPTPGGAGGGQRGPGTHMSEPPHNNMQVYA

Structure (SMILES) | composite z-score
CC(C)C[C@@H]1NC(=O)[C@@]23C(=O)N[C@@H](Cc4ccccc4)C2[C@H](C)[C@@]2(C)O[C@H]2C3/C=C/C/C=C\CNC(=O)[C@@H](CC(C)C)NC1=O (some centres undefined) | 0.416
C=CCC(OC(C)=O)[C@@H]1[C@@H](N(Cc2ccc(-c3cccc(C(F)(F)F)c3)o2)C(=O)c2cccc3ccccc23)c2cc(OCCCO)ccc2N1C(=O)c1ccc2ccccc2c1 (some centres undefined) | -0.365
O=C1OCCC/C=C\[C@H]2OC34C=CCN(Cc5ccccc5)C(=O)[C@H]3N(CCCCCO)C(=O)[C@@H]4C12 (some centres undefined) | -1.12
CCCC=C(CCC)[C@@H](NC(=O)c1ccccc1)c1ccc(C(=O)OC)cc1 | 0.541
COC(=O)[C@@]1(Cc2ccc(F)cc2)[C@H]2c3cc(C(=O)N4CCCC4)n(CCO)c3C[C@H]2CN1C(=O)c1ccccc1 | 1.64
COCCCNC(=O)[C@@]1(Sc2ccc(C)cc2)CC(=O)N(C2CCCCC2)[C@@H]1c1ccc(CO)cc1I | 1.02
COc1ccc([Si](C)(C)[C@H]2[C@H](CCO)O[C@@]3(C(=O)N(Cc4ccc(N5CCOC5=O)cc4)c4ccccc43)[C@@H]2C)cc1 | -0.0425
C=CCNC(=O)[C@@H]1[C@H]2C(=O)O[C@H](c3ccccc3)[C@H](c3ccccc3)N2[C@H](c2ccccc2OCCO)[C@@]12C(=O)N(C(=O)OCCOC)c1ccc(C#CCCO)cc12 | 0.742
COCCOC(=O)N1C(=O)[C@@]2(c3ccccc31)[C@H](C(=O)N1CCCCCCC1)[C@H]1C(=O)O[C@H](c3ccccc3)[C@H](c3ccccc3)N1[C@@H]2c1ccc(O)cc1 | 1.08

Source: PubChem BioAssay
